High-throughput results: PubChem, National Center for Advancing Translational Sciences (NCATS)
Epigenetic derep: epigenetic control regulation, reporter derepression. 280,000 compounds, 0.2% hits. Potency, µM (titrated, usually from 53.9 µM), for inactives: top-dose GFP activation, usual class: activators. murine LDR cells, GFP reporter derepression, 30 h. AID 1865; further: % of control where 0% means no effect; nearly all actives have a fitted effect of over 60% in size
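Reporter derepression read as number of fluorescent GFP-positive objects, 20-120 um in size, counted by laser-scanning cytometer. Mouse LDR line with an epigenetically silenced CMV-GFP locus; compound incubation 30 h, 37 C.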
A549 viability: A549 cytotoxicity, counter-screen for Nrf2 inhibitors | A549 ARE-Fluc cells, CellTiter-Fluor viability, 18-24 h | Potency, µM (top dose mostly 46 µM), inactives show at the top dose activity change, negative = cytotoxicity, usual class: inhibitors | 390,000 compounds, 0.16% hits | AID 504648; further: on the % scale 0 is the no-effect control and ±100 the full control effect
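A549 ARE_Fluc cells in 5% FBS OPTI-MEM were exposed to compounds in concentration-response for 18-24 h at 37 deg C. Viability was read by CellTiter-Fluor fluorescence (Ex 405/Em 525) after 30 min, before the luciferase read.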
Nrf2 block: inhibitors of Nrf2 signaling; AID 504444; A549 ARE-Fluc reporter, luciferase luminescence, 18-24 h; 360,000 compounds, 2.1% hits; Potency, µM (titrated, usually from 46 µM), inactives show at the top dose activity change, negative = inhibition, hits mostly inhibitors; further: on the % scale 0 is the no-effect control and ±100 the full control effect; nearly all actives have a fitted effect of over 60% in size
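Nrf2 function is reported as luminescence of an ARE-controlled luciferase in A549 cells. Compounds were tested at several concentrations, and a CellTiter-Fluor read on the same wells flagged cytotoxicity.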
Nrf2 activator: Nrf2 pathway activation; AREc32 ARE-luciferase reporter (MCF7-derived line), luminescence, 24 h; Potency, µM (doses to about 46.1 µM), without a hit: top-dose activation, actives largely listed as activators; 410,000 compounds, 0.31% hits; further: % of control where 0% means no effect; nearly all actives have a fitted effect of over 65% in size
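ARE-driven firefly luciferase activity in AREc32 cells measured after a 24 hr compound exposure at 37 deg C, using Steady-Glo reagent and a 30 min room-temperature hold.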
PINK1 expr mod: changes PINK1 expression | Potency, µM (doses to about 76.6 µM), for the others: at the top dose activation (PINK1 increase), actives largely listed as activators | 410,000 compounds, 0.2% hits | AID 624263 | PINK1 immunofluorescence, high-content cytometry, 24 h; active means well fitted activation curve with a large enough effect; inconclusive means small, poorly fitted or top-dose-only effect; cell line not stated here; further: % of control where 0% means no effect; nearly all actives have a fitted effect of over 65% in size
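Stable cell line treated 24 h with compounds at 5 concentrations (CCCP controls), then fixed and immunostained for PINK1 plus nuclear and cell stains; PINK1 immunofluorescence quantified by laser-scanning microplate cytometry.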
Numbers without * were called inactive; ? = inconclusive; / = not tested or not shown; [ ] = remark or other dose. Most compounds without a hit are left out; they make up all but 2.4% or so of the library. Unless noted, the call rests on the fitted dose curve; in most records, active means well fitted curve in the direction sought with a large enough effect; inconclusive means small, poorly fitted or top-dose-only effect, or another doubt; inactive means no such curve, though single readings can be large; an effect the other way counts as inactive or inconclusive. Potency means the concentration at half of the fitted maximal effect.

SMILES	Epigenetic derep	A549 viability	Nrf2 block	Nrf2 activator	PINK1 expr mod
Cc1c(NC(=O)Cn2[nH]c(=O)c3ccccc3c2=O)c(=O)n(-c2ccccc2)n1C	-1%	-2%	/	0%	1%
Cc1cc(-c2ccc(C)c(S(=O)(=O)Nc3cccc(C#N)c3)c2)on1	-3%	-24%	7.3µM*	0%	0%
CCN1C(=O)[C@H]2[C@H]3[C@H](O)[C@H](O)C/C(=N/O[C@@H](C)CN4CCCCc5nc(C)c(C)cc54)[C@@H]3CC[C@@H]2C1=O	1%[10.1 µM]	/	/	/	/
Cc1ccc2c(CC(=O)N3CCOc4ccc(CN5C[C@@H](C)O[C@@H](C)C5)cc4C3)cc(=O)oc2c1	/	/	/	/	0%
O=c1[nH]c(=O)n(-c2ccc(F)cc2)c2c1C(C(F)(F)F)(C(F)(F)F)N=C(c1ccc(F)cc1)N2	-3%	?	16µM*	4%	10µM*
O=C(Nc1cccc(S(=O)(=O)Nc2ccccc2F)c1)c1ccco1	/	-3%	?	5%	1%
C=C[C@@H]1CN2CCC1C[C@@H]2C(O)c1ccnc2ccc(OC)cc12 (stereo partly specified)	1%	/	/	/	/
O=C(Nc1cccc(Cl)c1)Nc1nnc(-c2ccncc2)s1	1%	?	?	0%	7.1µM*
O=C(/C=C/c1cccc([N+](=O)[O-])c1)c1cccs1	3%	2%	?	16µM*	-2%
Cc1ccc(S(=O)(=O)N2CCN(c3nc(-c4ccccc4)nc4ccccc34)CC2)cc1	/	-2%	29%	/	-1%
O=C(CC1SC(N2CCCC2)=NC1=O)Nc1ccc(C(=O)Nc2ncccc2O)cc1 (stereo unspecified)	/	-1%	14%	16µM*	7%
Cc1cccc2c(N3CCCC3)nc(CNS(=O)(=O)c3ccc4ccccc4c3)nc12	/	/	/	/	-1%
Cc1ccc(NC(=O)Cn2c(=O)c3cccn3c3ccccc32)c(C)c1	/	5%	-10%	0%	0%
COc1cccc(S(=O)(=O)N2CCN(S(=O)(=O)c3ccc4c(c3)OCCO4)CC2)c1	/	-1%	-13%	/	/
Cc1cc2c(s1)c1cnn(Cc3cc(C(F)(F)F)ccc3F)c(=O)c1n2C	/	0%	4%	/	/
COc1ccccc1NS(=O)(=O)c1cccc(NC(=O)Nc2ccccc2)c1	-2%	-12%	2.6µM*	0%	?
O=C(Nc1ccccc1)c1cc2ccccc2c(=O)s1	-1%	-5%	-8%	10µM*	0%
COc1cc(=O)n2c(c1C(=O)N(C)Cc1nccs1)CCN(Cc1c(F)ccc(F)c1F)CC2	/	/	/	/	0%
Cc1ccc(C)c(-c2nnc(NC(=O)C3=COCCO3)o2)c1	/	-2%	-1%	3%	2%
COc1ccccc1NS(=O)(=O)c1cc(NC(=O)c2cccnc2)ccc1N1CCCCC1	/	-14%	21µM*	3%	0%
COc1ccc(C(=O)c2sc(Nc3cccc(OC)c3)c(C(=O)Nc3cccc(C)c3C)c2N)cc1	-3%	?	23µM*	7%	-2%
CC(=O)c1c(C)[nH]c(C(=O)OCC(=O)c2c(N)n(CC(C)C)c(=O)n(C)c2=O)c1C	/	-2%	18µM*	7%	5%
O=C(/C=C/c1ccc(-c2cccc([N+](=O)[O-])c2)o1)N1CCOCC1	8%	-1%	?	13%	0%
O=[N+]([O-])c1ccc(Sc2cccc[n+]2[O-])c2nonc12	?	18µM*	?	-3%	9%
O=[N+]([O-])c1ccc(S(=O)(=O)NCCN2CCOCC2)cc1	1%	1%	3%	0%	1%
SMILES	Epigenetic derep	A549 viability	Nrf2 block	Nrf2 activator	PINK1 expr mod
Nc1nonc1N/N=C/c1c(O)ccc2ccccc12	-1%	7%	23%	7.9µM*	3%
COc1ccc(-c2c(C#Cc3ccsc3)c3cc(Br)ccc3n2C)cc1	/	1%	1%	6%	3%
Clc1nc(-c2ccccc2)cc(-c2ccccc2)n1	0%	2%	11%	8.9µM*	3%
CC(=O)c1c(C)[nH]c(C(=O)OCC(=O)Nc2ccc3c(c2)OCCO3)c1C	/	-1%	16µM*	2%	3%
Cc1ccc(CNC(=O)C2CCN(c3ncnc4c3nc3n4CCCCC3)CC2)cc1	-1%	14%	?	0%	?
CCC(C(=O)NCCc1ccc(OC)c(OC)c1)n1nc(C)c2sc3ccccc3c2c1=O (stereo unspecified)	?	-12%	?	0%	0%
CC(Oc1ccc(Cl)cc1Cl)c1nc(-c2ccc(NC(=O)c3cccnc3)cc2)no1 (stereo unspecified)	1%	-13%	/	-1%	12%
Cc1cccc(N2CCN(C(=O)CS(=O)(=O)Cc3nc(-c4ccccc4C)oc3C)CC2C)c1 (stereo unspecified)	0%	-10%	23µM*	0%	0%
Cc1ccccc1NS(=O)(=O)c1ccc(C(=O)N2CCN(c3ccccc3O)CC2)cc1	/	-14%	?	1%	7%
Cc1cc2c(s1)c1cnn(Cc3cc(Cl)ccc3F)c(=O)c1n2C	/	2%	18%	/	/
O=[N+]([O-])c1cc(C(F)(F)F)ccc1NCCc1c[nH]c2ccc(O)cc12	-1%	7%[1.84 µM]	7%	2%	11µM*
O=C(c1ccc(Cn2c(=O)[nH]c3ccsc3c2=O)cc1)N1CCN(c2ccccc2)CC1	0%	-5%	?	0%	2%
N=c1nc2n(cc1F)C1OC(CO)C(O)C1O2 (stereo unspecified)	/	?	0.13µM*	0%	-5%
Cc1nnc(CN(C)c2ncnc3ccc(-c4ccc5c(c4)OCO5)cc23)o1	/	2%	21%	/	/
Cc1cc(C)c2sc(N(CCCN(C)C)C(=O)c3ccc(Br)s3)nc2c1	3%	?	15µM*	-2%	-1%
CC12CCC(C(=O)N3CCN(C(c4ccccc4)c4ccccc4)CC3)(OC1=O)C2(C)C (stereo unspecified)	1%	-19%	23µM*	-1%	0%[38.3 µM]
O=C(CC(=O)c1ccccc1)Nc1ccccc1C(F)(F)F	/	0%	16µM*	3%	4%
O=C(N/N=C/c1cccc(Oc2ccccc2)c1)c1cccc(Br)c1	0%	0%[1.84 µM]	18µM*	3%	?
O=C(Nc1c(O)c2ccccc2[nH]c1=O)c1ccco1	0%	2%	6%	10µM*	0%
Cc1cccc(N2CCN(CC(=O)Nc3nccs3)CC2)c1C	0%	-23%	16µM*	0%	2%
Cc1ccc(S(=O)(=O)N[C@H]2COC(=O)[C@H](C)COC(=O)[C@H](C)NC(=O)C/C=C\[C@H]2C)cc1	0%[10.1 µM]	/	/	/	/
CN(c1ccccc1)S(=O)(=O)c1nnc(NC(=O)c2cccs2)s1	?	-8%	?	-1%	1%
Cc1csc(NC(=S)NC(=O)c2ccccc2)n1	/	-1%	?	6.3µM*	0%
COc1ccc(Cn2c(=O)[nH]c3cc(C(=O)N4CCN(Cc5ccccc5)CC4)ccc3c2=O)cc1	1%	-20%	23µM*	-1%	1%
